Test results published in the supplement of paper PMC10849652.
The full data set covers some 8,800 targets. This sample favours those with a hit. About 0.5% of all pairs of compound and target were hits.

Assays:
Experiment in all cases: log2 fold change, soluble protein after heating vs DMSO (PISA); higher = thermal stabilisation; K562 lysate, 10 uM; active = over 0.2 and 3.5 SD of the protein, either way, in both replicates (recomputed)
[1] = compound: NCC(=O)Nc1ccc(-n2nc(C(F)(F)F)cc2-c2ccc3c(ccc4ccccc43)c2)cc1
How it was run: (§1)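 A 30 min treatment with 10 μM compound was applied to crude K562 extract at 1 mg/mL protein in PBS pH 7.4 with 1 mM MgCl2. Heating for 3 min spanned 48°C-58°C, after which aliquots were pooled, adjusted to 0.5% NP-40 at 4°C and spun at 21,000xg for 90 min. TMTpro 16plex LC-MS/MS of the supernatant, with channel sums equalised, gave values recorded as log-two fold change in thermal stability against solvent controls, from duplicates.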

vorinostat = compound: O=C(CCCCCCC(=O)Nc1ccccc1)NO [vorinostat]
How it was run: as §1

silmitasertib = compound: O=C(O)c1ccc2c(c1)nc(Nc1cccc(Cl)c1)c1ccncc12 [silmitasertib]
How it was run: as §1

[2] = compound: O=C1NC(=O)C(c2cnc3ccccn23)=C1c1cn2c3c(cc(F)cc13)CN(C(=O)N1CCCCC1)CC2
How it was run: as §1

entospletinib = compound: c1cn2cc(-c3ccc4cn[nH]c4c3)nc(Nc3ccc(N4CCOCC4)cc3)c2n1 [entospletinib]
How it was run: as §1

Measured: log2 fold change

ACIN1 isoform 5 (UniProt Q9UKV3)
UniProt Q9UKV3, sequence (Q9UKV3 whole entry, looked up): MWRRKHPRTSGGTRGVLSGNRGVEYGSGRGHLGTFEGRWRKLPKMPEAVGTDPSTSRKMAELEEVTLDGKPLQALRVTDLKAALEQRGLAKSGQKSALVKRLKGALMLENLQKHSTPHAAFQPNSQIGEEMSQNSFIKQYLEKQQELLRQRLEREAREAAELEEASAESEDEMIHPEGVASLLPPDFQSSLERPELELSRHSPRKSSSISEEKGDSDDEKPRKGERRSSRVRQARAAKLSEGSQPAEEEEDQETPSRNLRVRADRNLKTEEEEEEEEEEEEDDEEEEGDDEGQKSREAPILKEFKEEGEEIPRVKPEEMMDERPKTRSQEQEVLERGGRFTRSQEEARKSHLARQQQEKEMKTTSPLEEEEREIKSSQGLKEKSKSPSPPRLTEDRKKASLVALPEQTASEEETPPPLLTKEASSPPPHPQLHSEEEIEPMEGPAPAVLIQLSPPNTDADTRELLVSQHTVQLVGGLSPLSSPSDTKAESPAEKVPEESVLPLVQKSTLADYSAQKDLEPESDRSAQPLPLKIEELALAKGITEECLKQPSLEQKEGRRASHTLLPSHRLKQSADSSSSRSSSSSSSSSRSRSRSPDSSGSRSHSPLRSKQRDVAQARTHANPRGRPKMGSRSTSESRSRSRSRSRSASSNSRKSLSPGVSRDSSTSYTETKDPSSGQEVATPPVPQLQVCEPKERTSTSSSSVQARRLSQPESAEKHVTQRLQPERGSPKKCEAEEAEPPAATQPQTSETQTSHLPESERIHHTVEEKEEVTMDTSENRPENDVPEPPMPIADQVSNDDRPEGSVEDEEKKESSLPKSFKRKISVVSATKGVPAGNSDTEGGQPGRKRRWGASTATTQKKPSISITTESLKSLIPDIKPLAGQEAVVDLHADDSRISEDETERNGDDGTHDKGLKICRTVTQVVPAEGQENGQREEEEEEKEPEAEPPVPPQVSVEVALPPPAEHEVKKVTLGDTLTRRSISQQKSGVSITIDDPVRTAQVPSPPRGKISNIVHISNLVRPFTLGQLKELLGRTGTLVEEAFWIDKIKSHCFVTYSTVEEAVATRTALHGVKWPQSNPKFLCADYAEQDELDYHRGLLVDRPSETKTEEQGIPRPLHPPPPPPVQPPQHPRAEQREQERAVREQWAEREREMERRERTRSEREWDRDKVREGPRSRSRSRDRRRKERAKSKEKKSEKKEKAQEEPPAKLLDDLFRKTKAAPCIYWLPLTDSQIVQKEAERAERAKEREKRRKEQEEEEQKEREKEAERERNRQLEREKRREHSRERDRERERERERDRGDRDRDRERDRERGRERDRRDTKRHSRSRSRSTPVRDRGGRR
inactive: [1] 0.035 | vorinostat 0.007 | silmitasertib 0.001 | [2] -0.012 | entospletinib -0.003

APAF1 (UniProt O14727)
inactive: [1] 0.021 | silmitasertib 0.032 | [2] 0.057 | entospletinib 0.032
active: vorinostat -0.292

AP1G2 (UniProt O75843)
inactive: [1] 0.071 | silmitasertib -0.03 | [2] 0.008 | entospletinib 0.018
active: vorinostat -0.31

AMPD3 isoform 4 (UniProt Q01432)
UniProt Q01432, sequence (Q01432 whole entry, looked up): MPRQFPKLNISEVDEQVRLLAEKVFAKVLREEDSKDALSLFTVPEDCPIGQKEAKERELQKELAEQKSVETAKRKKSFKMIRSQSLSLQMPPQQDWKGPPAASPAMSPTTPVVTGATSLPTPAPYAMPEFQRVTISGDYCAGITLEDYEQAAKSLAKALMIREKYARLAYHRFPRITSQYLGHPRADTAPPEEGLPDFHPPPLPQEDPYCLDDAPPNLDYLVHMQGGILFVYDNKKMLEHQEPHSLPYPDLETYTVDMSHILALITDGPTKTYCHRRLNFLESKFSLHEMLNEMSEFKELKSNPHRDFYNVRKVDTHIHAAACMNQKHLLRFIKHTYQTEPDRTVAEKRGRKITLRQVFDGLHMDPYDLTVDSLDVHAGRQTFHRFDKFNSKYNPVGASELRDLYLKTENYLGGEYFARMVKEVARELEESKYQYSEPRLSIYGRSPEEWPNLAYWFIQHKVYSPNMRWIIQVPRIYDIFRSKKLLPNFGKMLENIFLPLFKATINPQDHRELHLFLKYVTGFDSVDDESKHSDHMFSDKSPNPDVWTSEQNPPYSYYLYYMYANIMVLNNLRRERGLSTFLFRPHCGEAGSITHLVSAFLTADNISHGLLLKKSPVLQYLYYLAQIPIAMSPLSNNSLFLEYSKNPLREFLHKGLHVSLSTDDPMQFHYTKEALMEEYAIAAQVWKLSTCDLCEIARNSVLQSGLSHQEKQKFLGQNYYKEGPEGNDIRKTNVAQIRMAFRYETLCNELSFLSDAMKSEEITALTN
active: vorinostat 0.256
inactive: [1] -0.038 | silmitasertib -0.005 | [2] -0.021 | entospletinib 0.018

ACLY (UniProt P53396)
inactive: [1] -0.008 | vorinostat -0.029 | silmitasertib 0.012 | [2] -0.018 | entospletinib 0.014

ACYP2 (UniProt P14621)
inactive: [1] 0.066 | vorinostat 0.147 | silmitasertib -0.081 | [2] 0.012

ACOX1 isoform 2 (UniProt Q15067)
UniProt Q15067, sequence (Q15067 whole entry, looked up): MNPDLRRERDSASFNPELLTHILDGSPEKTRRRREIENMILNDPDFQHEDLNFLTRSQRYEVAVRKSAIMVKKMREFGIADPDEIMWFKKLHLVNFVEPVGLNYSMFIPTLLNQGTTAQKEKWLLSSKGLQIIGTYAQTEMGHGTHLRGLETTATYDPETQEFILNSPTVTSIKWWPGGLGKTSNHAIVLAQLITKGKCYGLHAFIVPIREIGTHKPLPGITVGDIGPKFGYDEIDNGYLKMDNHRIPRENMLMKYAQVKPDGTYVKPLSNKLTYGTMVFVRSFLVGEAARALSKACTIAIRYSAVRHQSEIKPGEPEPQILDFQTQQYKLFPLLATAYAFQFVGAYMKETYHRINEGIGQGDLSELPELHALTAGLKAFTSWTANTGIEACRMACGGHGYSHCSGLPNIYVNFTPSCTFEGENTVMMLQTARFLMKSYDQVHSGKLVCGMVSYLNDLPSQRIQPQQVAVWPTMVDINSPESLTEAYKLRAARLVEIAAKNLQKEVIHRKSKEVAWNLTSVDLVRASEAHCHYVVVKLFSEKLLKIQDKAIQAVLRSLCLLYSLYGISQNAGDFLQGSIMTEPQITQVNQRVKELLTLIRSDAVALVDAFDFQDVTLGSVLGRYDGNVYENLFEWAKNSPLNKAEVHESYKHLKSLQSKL
inactive: [1] 0.009 | vorinostat 0.09 | silmitasertib 0.009 | [2] 0.04 | entospletinib -0.012

AGPS (UniProt O00116)
UniProt O00116, sequence (O00116 whole entry, looked up): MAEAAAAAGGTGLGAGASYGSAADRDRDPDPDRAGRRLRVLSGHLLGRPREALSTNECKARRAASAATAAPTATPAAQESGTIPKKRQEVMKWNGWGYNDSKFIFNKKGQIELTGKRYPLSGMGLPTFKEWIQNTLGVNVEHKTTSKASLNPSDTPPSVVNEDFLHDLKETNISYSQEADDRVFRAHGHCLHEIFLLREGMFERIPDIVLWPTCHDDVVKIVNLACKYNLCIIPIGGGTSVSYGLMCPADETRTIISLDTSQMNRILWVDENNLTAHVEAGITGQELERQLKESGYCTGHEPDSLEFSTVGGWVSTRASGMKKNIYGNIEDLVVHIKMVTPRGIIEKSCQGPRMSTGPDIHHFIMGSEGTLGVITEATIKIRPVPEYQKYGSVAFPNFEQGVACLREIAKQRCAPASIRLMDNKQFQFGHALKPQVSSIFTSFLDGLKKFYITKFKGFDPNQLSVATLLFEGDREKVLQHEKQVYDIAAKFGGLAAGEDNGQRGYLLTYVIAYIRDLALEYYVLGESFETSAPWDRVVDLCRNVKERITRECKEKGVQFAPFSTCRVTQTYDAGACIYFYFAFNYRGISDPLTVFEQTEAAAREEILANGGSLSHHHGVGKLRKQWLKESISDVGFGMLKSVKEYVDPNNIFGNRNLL
inactive: [1] -0.015 | silmitasertib -0.007 | [2] -0.007 | entospletinib -0.005
active: vorinostat 0.365

ALG13 (UniProt Q9NP73)
active: vorinostat -0.339
inactive: [1] -0.027 | silmitasertib -0.01 | [2] 0.014 | entospletinib -0.082

ACACA isoform 4 (UniProt Q13085)
active: vorinostat -0.449
inactive: [1] -0.003 | silmitasertib 0.016 | [2] -0.003 | entospletinib 0.027

APOB (UniProt P04114)
inactive: [1] 0.063 | vorinostat 0.154 | silmitasertib 0.007 | [2] -0.012 | entospletinib 0.05

AKR1C3 (UniProt P42330)
active: vorinostat 0.546
inactive: [1] -0.009 | silmitasertib 0.044 | [2] 0.009 | entospletinib 0.059

ACTG1 (UniProt I3L4N8)
inactive: [1] -0.131 | vorinostat 0.358 | silmitasertib -0.043 | [2] 0.082 | entospletinib 0.098

ABCF2 isoform 2 (UniProt Q9UG63)
active: vorinostat -0.326
inactive: [1] 0.103 | silmitasertib 0.054 | [2] 0.016 | entospletinib -0.028

ABL1 isoform 2 (UniProt P00519)
inactive: [1] -0.003 | silmitasertib -0.019 | [2] -0.042 | entospletinib -0.008
active: vorinostat -0.328

AIMP2 (UniProt Q13155)
UniProt Q13155, sequence (Q13155 whole entry, looked up): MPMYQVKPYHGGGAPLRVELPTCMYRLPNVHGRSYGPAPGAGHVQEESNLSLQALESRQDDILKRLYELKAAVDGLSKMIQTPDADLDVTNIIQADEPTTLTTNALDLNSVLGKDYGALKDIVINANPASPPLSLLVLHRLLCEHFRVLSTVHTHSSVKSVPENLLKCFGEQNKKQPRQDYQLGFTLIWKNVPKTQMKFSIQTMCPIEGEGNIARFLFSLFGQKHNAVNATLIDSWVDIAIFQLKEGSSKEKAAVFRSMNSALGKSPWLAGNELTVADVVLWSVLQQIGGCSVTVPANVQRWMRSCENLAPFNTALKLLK
active: vorinostat -0.347
inactive: [1] -0.046 | silmitasertib 0.048 | [2] 0.017 | entospletinib -0.017

ARFGAP1 (UniProt Q8N6T3)
inactive: [1] 0.063 | vorinostat 0.253 | silmitasertib -0.066 | [2] -0.12 | entospletinib 0.038

AKAP8 (UniProt O43823)
inactive: [1] 0.047 | vorinostat -0.095 | silmitasertib 0.019 | [2] 0.023 | entospletinib -0.046

ADAM17 (UniProt P78536)
UniProt P78536, sequence (P78536 whole entry, looked up): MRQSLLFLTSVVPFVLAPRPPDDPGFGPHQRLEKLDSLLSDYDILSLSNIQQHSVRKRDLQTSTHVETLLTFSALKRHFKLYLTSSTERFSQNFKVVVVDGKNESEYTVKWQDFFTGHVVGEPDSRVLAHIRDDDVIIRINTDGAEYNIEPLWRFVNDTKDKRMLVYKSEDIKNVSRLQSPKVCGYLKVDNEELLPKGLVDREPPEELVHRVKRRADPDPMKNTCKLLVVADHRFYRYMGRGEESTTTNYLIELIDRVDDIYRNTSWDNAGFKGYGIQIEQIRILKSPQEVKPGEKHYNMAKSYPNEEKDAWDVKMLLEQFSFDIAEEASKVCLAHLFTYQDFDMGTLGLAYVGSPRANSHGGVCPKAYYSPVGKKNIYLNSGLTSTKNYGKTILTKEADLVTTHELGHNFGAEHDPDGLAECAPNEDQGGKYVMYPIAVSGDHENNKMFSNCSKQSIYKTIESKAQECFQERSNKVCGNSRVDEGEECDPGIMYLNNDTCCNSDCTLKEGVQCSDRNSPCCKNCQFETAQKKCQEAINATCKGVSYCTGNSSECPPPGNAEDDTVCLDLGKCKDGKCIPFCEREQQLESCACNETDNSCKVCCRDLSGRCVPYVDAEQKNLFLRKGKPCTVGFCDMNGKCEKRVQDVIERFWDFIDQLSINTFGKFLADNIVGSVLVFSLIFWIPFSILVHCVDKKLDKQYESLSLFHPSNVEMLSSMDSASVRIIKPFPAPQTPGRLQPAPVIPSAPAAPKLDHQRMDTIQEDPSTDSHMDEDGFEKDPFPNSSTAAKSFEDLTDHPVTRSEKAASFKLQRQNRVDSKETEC
inactive: [1] 0.014 | vorinostat 0.089 | silmitasertib -0.006 | [2] 0.042 | entospletinib 0.014

AKAP8L (UniProt Q9ULX6)
inactive: [1] -0.045 | vorinostat -0.213 | silmitasertib -0.001 | [2] -0.078 | entospletinib -0.019

ACADS (UniProt P16219)
UniProt P16219, sequence (P16219 whole entry, looked up): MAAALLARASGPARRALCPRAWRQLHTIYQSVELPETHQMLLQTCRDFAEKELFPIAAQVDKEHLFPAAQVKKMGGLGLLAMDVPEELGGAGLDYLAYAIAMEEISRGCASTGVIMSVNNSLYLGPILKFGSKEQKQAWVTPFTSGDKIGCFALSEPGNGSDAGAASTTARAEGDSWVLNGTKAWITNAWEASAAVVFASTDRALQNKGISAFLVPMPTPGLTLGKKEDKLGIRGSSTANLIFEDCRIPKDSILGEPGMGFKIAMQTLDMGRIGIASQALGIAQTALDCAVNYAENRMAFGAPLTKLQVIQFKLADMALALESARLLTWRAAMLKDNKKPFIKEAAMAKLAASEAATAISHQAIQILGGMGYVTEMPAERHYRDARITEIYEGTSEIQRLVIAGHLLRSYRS
inactive: [1] -0.005 | vorinostat 0.217 | silmitasertib -0.089 | [2] 0.017 | entospletinib -0.021

ARHGAP21 (UniProt Q5T5U3)
active: vorinostat -0.364
inactive: [1] 0.021 | silmitasertib 0.014 | [2] -0.041 | entospletinib -0.104

ALDH6A1 (UniProt Q02252)
inactive: [1] -0.041 | vorinostat -0.046 | silmitasertib 0.042 | [2] 0.096 | entospletinib 0.035

ANKRD27 (UniProt Q96NW4)
active: vorinostat -0.451
inactive: [1] -0.066 | silmitasertib -0.025 | [2] 0.022 | entospletinib 0.01
